We go through 11 compounds from PubChem BioAssay AID1508601 (ICCB-Longwood Screening Facility, Harvard Medical School, 2020).

Experiment [1] in a line: p53 stabilisation in HPV-positive human cells, imaging, p53-positive nuclei imaging, 24 h, 48 h (AID 1508601). As to conditions: 24/48 h.
Experiment [2] has as its target Cellular tumor antigen p53 (Homo sapiens) (UniProt P04637). The description is as above. The settings on record: 24/48 h, stronger effect = higher value.
Where [3] appears, read: measured here: cell number at 24 h, Library stock concentration: 10 mM.
Setting [4] is: measured here: cell number at 48 h, Library stock concentration: 10 mM.
The mark [5] stands for this setting: Library stock concentration: 10 mM.
Setting [6] is: measured here: p53 positive nuclei at 24 h, Library stock concentration: 10 mM.
Where [7] appears, read: measured here: cell number at 24 h, concentration not given here.
[8] abbreviates: measured here: cell number at 48 h, concentration not given here.
[9] abbreviates: measured here: p53 positive nuclei at 24 h, concentration not given here.
[10] abbreviates: measured here: cell number at 24 h, Library stock concentration: 3.33 mM.
[11] abbreviates: measured here: cell number at 48 h, Library stock concentration: 3.33 mM.
[12] abbreviates: Library stock concentration: 3.33 mM.
The mark [13] stands for this setting: measured here: p53 positive nuclei at 24 h, Library stock concentration: 3.33 mM.

Structures are written as SMILES. Out of some 5,700 compounds screened, about 85 (1%) were called active. No stated cut-off is given here; in the data, active means p53-positive nuclei above about 36% (passing the limit was not always enough); inactive means the rest. This excerpt belongs to a sample that is enriched for actives.

Chain of Cellular tumor antigen p53 (Homo sapiens) (P04637 whole entry, looked up): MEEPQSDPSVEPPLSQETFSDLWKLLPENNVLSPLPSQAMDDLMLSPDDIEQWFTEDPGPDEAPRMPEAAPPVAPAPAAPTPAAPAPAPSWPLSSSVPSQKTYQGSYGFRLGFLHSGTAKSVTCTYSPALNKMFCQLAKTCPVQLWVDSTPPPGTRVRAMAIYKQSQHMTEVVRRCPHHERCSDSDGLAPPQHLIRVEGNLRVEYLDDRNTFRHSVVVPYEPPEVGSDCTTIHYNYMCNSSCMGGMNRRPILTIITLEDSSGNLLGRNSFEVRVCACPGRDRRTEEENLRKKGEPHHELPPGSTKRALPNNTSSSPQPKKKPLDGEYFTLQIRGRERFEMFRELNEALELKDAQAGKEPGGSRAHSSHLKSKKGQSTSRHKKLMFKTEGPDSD

Turning to `O=C(O)c1ccccc1SC1=NS(=O)(=O)c2ccccc21`, the nuclei count, normalised was 117% in experiment [1] (measured here: cell number at 24 h, Library stock concentration: 500 nM); 119% in experiment [1] (measured here: cell number at 24 h, Library stock concentration: 1.5 uM); 119% in experiment [1] (measured here: cell number at 24 h, Library stock concentration: 4.6 uM); 120% in experiment [1] (measured here: cell number at 24 h, Library stock concentration: 13.7 uM); 125% in experiment [1] (measured here: cell number at 24 h, Library stock concentration: 41 uM); 126% in experiment [1] (measured here: cell number at 24 h, Library stock concentration: 123 uM). The nuclei count, normalised in experiment [1] (measured here: cell number at 24 h, Library stock concentration: 370 uM) turned out to be 125%; in experiment [1] (measured here: cell number at 24 h, Library stock concentration: 1.111 mM) it was 119%; in experiment [1] (measured here: cell number at 24 h, Library stock concentration: 3.333 mM) it was 120%; in experiment [1] (setting [3]), 112%; in experiment [1] (measured here: cell number at 48 h, Library stock concentration: 500 nM), 123%; in experiment [1] (measured here: cell number at 48 h, Library stock concentration: 1.5 uM) it was 121%. The nuclei count, normalised in experiment [1] (measured here: cell number at 48 h, Library stock concentration: 4.6 uM) amounted to 126%; in experiment [1] (measured here: cell number at 48 h, Library stock concentration: 13.7 uM), 116%; in experiment [1] (measured here: cell number at 48 h, Library stock concentration: 41 uM) it was 127%; in experiment [1] (measured here: cell number at 48 h, Library stock concentration: 123 uM), 121%; in experiment [1] (measured here: cell number at 48 h, Library stock concentration: 370 uM), 120%; in experiment [1] (measured here: cell number at 48 h, Library stock concentration: 1.111 mM), 117%. Further, the nuclei count, normalised in experiment [1] (measured here: cell number at 48 h, Library stock concentration: 3.333 mM) turned out to be 122%; in experiment [1] (setting [4]), 111%. Besides, the p53-positive nuclei, normalised is -0.176% (inactive) in experiment [2] (Library stock concentration: 500 nM); 0.0563% (inactive) in experiment [2] (Library stock concentration: 1.5 uM); -0.0688% (inactive) in experiment [2] (Library stock concentration: 4.6 uM); 0.0271% (inactive) in experiment [2] (Library stock concentration: 13.7 uM); -0.248% (inactive) in experiment [2] (Library stock concentration: 41 uM); -0.212% (inactive) in experiment [2] (Library stock concentration: 123 uM). For the same compound, the p53-positive nuclei, normalised in experiment [2] (Library stock concentration: 370 uM) is 0.0436% (inactive); in experiment [2] (Library stock concentration: 1.111 mM), 0.133% (inactive); in experiment [2] (Library stock concentration: 3.333 mM) it was -0.102% (inactive); in experiment [2] (setting [5]), 0.0746% (inactive); in experiment [2] (measured here: p53 positive nuclei at 24 h, Library stock concentration: 500 nM), -0.148%; in experiment [2] (measured here: p53 positive nuclei at 24 h, Library stock concentration: 1.5 uM), -0.0949%. Moreover, the p53-positive nuclei, normalised in experiment [2] (measured here: p53 positive nuclei at 24 h, Library stock concentration: 4.6 uM) is -0.0339%; in experiment [2] (measured here: p53 positive nuclei at 24 h, Library stock concentration: 13.7 uM), -0.0316%; in experiment [2] (measured here: p53 positive nuclei at 24 h, Library stock concentration: 41 uM) it was -0.148%; in experiment [2] (measured here: p53 positive nuclei at 24 h, Library stock concentration: 123 uM), -0.148%; in experiment [2] (measured here: p53 positive nuclei at 24 h, Library stock concentration: 370 uM), -0.0409%; in experiment [2] (measured here: p53 positive nuclei at 24 h, Library stock concentration: 1.111 mM), -0.0917%. Also, the p53-positive nuclei, normalised in experiment [2] (measured here: p53 positive nuclei at 24 h, Library stock concentration: 3.333 mM) was -0.0904%; in experiment [2] (setting [6]) it was -0.0218%.
Turning to `O=C(CCn1cnnn1)N1CCc2[nH]nc(-c3ccc4c(c3)OCO4)c2C1`, the results for the nuclei count, normalised in experiment [1] (setting [7]) and in experiment [1] (setting [8]) were 107% and 111%, respectively. Also, the p53-positive nuclei, normalised is 0.266% (inactive) in experiment [2] (concentration not given here) and 0.111% in experiment [2] (setting [9]).
For the compound `Cc1ccc([N+](=O)[O-])cc1S(=O)(=O)N(C)N=Cc1cnc2ccc(Br)cn12`, the nuclei count, normalised in experiment [1] (setting [10]) was found to be 17.7%; in experiment [1] (setting [11]), 14.7%. For the same compound, the p53-positive nuclei, normalised is 14.4% (inactive) in experiment [2] (setting [12]) and 4.1% in experiment [2] (setting [13]).
The matching figures for `CCc1c2c(nc3ccc(OC(=O)N4CCC(N5CCCCC5)CC4)cc13)-c1cc3c(c(=O)n1C2)COC(=O)[C@@]3(O)CC`: 44.3%, 30.6%, -0.157% (inactive) and -0.474%.
The matching figures for `CN(C)CCCn1cc(C2=C(c3c[nH]c4ccccc34)C(=O)NC2=O)c2ccccc21`: 108%, 105%, 0.0456% (inactive) and -0.293%.
Turning to `Cn1cc(C2=C(c3cn(CCCSC(=N)N)c4ccccc34)C(=O)NC2=O)c2ccccc21`, the nuclei count, normalised in experiment [1] (measured here: cell number at 24 h, Library stock concentration: 80 uM) was found to be 108%; in experiment [1] (measured here: cell number at 24 h, Library stock concentration: 400 uM) it was 104%; in experiment [1] (measured here: cell number at 24 h, Library stock concentration: 2 mM), 97.9%; in experiment [1] (setting [10]) it was 68.3%; in experiment [1] (setting [3]) it was 38.8%; in experiment [1] (setting [7]) it was 102%. Moreover, the nuclei count, normalised in experiment [1] (measured here: cell number at 48 h, Library stock concentration: 80 uM) was found to be 114%; in experiment [1] (measured here: cell number at 48 h, Library stock concentration: 400 uM) it was 111%; in experiment [1] (measured here: cell number at 48 h, Library stock concentration: 2 mM), 98.9%; in experiment [1] (setting [11]) it was 63.6%; in experiment [1] (setting [4]) it was 29%; in experiment [1] (setting [8]) it was 104%. In addition, the p53-positive nuclei, normalised was 0.143% (inactive) in experiment [2] (Library stock concentration: 80 uM); -0.08% (inactive) in experiment [2] (Library stock concentration: 400 uM); 3.66% (inactive) in experiment [2] (Library stock concentration: 2 mM); 23.8% (inactive) in experiment [2] (setting [12]); 70.5% (active) in experiment [2] (setting [5]); 0.319% (inactive) in experiment [2] (concentration not given here). The p53-positive nuclei, normalised in experiment [2] (measured here: p53 positive nuclei at 24 h, Library stock concentration: 80 uM) was -0.111%; in experiment [2] (measured here: p53 positive nuclei at 24 h, Library stock concentration: 400 uM), -0.0611%; in experiment [2] (measured here: p53 positive nuclei at 24 h, Library stock concentration: 2 mM), 3.9%; in experiment [2] (setting [13]), 33.8%; in experiment [2] (setting [6]), 47.3%; in experiment [2] (setting [9]), 0.487%.
Regarding `Cn1cc(C2=C(c3cn(CCCN)c4ccccc34)C(=O)NC2=O)c2ccccc21`, the nuclei count, normalised in experiment [1] (setting [7]) was 114%; in experiment [1] (setting [8]), 106%. For the same compound, the p53-positive nuclei, normalised is 0.117% (inactive) in experiment [2] (concentration not given here) and 0.12% in experiment [2] (setting [9]).
As for `Cc1nsc(NC(=O)NCCC2CCCCCC2)n1`, the nuclei count, normalised in experiment [1] (setting [7]) was 106%; in experiment [1] (setting [8]), 112%. Moreover, the p53-positive nuclei, normalised was -0.14% (inactive) in experiment [2] (concentration not given here) and -0.0933% in experiment [2] (setting [9]).
Consider `CC1(C)OC2C[C@H]3[C@@H]4CCC5=CC(=O)CC[C@]5(C)[C@]4(F)C(O)C[C@]3(C)[C@@]2(C(=O)CCl)O1` (stereo not given in full), for which the nuclei count, normalised in experiment [1] (setting [10]) is 80.9%; in experiment [1] (setting [11]) it was 80.1%. Moreover, the figures for the p53-positive nuclei, normalised in experiment [2] (setting [12]) and in experiment [2] (setting [13]) were -0.151% (inactive) and -0.267%, respectively.
The matching figures for `O=C1O[C@H](C(O)CO)C(O)C1O` (stereo not given in full): 110%, 103%, -0.204% (inactive) and -0.283%.
As to `COc1ccc(F)c(F)c1C(=O)c1cnc(NC2CCN(S(C)(=O)=O)CC2)nc1N`, the nuclei count, normalised was 43.7% in experiment [1] (setting [10]) and 27.7% in experiment [1] (setting [11]). Further, the p53-positive nuclei, normalised in experiment [2] (setting [12]) was 67.1% (active); in experiment [2] (setting [13]) it was 73.8%.
